# Test results as given in ChEMBL document CHEMBL4513146, “CO-ADD screening of Karazin Kharkiv National University (Ukraine) compounds”.
# Potency and affinity values are given separately.
# Test system: Cryptococcus neoformans
# Details: Concentration 32 ug.mL-1; ASSAY_TEST Inhibition of Fungal Growth; detection method Resazurin; Absorption (OD600-OD570); plate type 384well; NBS; CORNING #3640
row,SMILES,Inhibition [%]
1,CCCn1c(=O)c2ccc(C(=O)NC3CCCCC3)cc2n2c(=O)n(CC#N)nc12,-10.2
2,O=S(=O)(c1ccc2nncn2c1)N(Cc1cccc(Cl)c1)c1ccc2c(c1)OCO2,-13.77
3,Cc1ccc(NC(=O)Cn2nc3cc(C)nc(Nc4ccc(F)cc4)n3c2=O)cc1,-24.95
4,Cc1ccc(-c2ccc3nn(Cc4c(F)cccc4Cl)c(=O)n3n2)cc1,-15.06
5,Cc1cccc(CN(c2cccc(F)c2)S(=O)(=O)c2ccc3nncn3c2)c1,-4.78
6,Cc1cc(C)cc(N(Cc2ccccc2F)S(=O)(=O)c2cccn3c(C)nnc23)c1,-4.5
7,CCc1cccc(C)c1NC(=O)CSc1nnc2ccc(C(=O)Nc3cccc(F)c3)cn12,-4.75
8,COc1cc(OC)c(NC(=O)Cn2nc3c(Sc4cccc(C)c4)nccn3c2=O)cc1Cl,-23.34
9,COc1cc(NC(=O)CSc2nnc3c(=O)n(-c4ccccc4)ccn23)cc(OC)c1,-23.26
10,O=C(CSc1nnc2c(=O)n(-c3cccc(F)c3)ccn12)N1CCN(c2ccc(F)cc2)CC1,-3.61
11,CCc1ccccc1Sc1nccn2c(=O)n(CC(=O)Nc3c(C)cccc3C)nc12,-15.72
12,Cc1ccc(CN(c2cc(C)cc(C)c2)S(=O)(=O)c2cccn3c(C)nnc23)cc1,-12.99
13,COc1cccc(Oc2nccn3c(=O)n(CC(=O)NCc4cccs4)nc23)c1,-9.44
14,C=Cc1ccc(CN(c2ccc(C(C)C)cc2)S(=O)(=O)c2cccn3c(C)nnc23)cc1,-4.15
15,CCc1ccc(NC(=O)Cn2nc3c4cc(-c5ccc(Cl)cc5)nn4ccn3c2=O)cc1,-20.86
16,COc1ccc(-n2ccn3c(-c4ccc([N+](=O)[O-])cc4)nnc3c2=O)cc1Cl,-13.11
17,CSc1cccc(NC(=O)Cn2c(=O)c3nnc(C(C)C)n3c3ccccc32)c1,-18.2
18,CCc1nnc2c(SCC(=O)Nc3cc(Cl)ccc3OC)nc3ccccc3n12,-7.04
19,NC(=O)C1CCN(C(=O)CCc2nnc3c(N4CCCCC4)nc4ccccc4n23)CC1,-5.85
20,CC(C)Sc1ccc2nn(CC(=O)Nc3ccccc3F)c(=O)n2n1,-3.85

row,SMILES,Inhibition [%]
1,CC(C)CCn1c(=O)c2sccc2n2c(=O)n(Cc3ccccc3Cl)nc12,-23.98
2,COC(=O)c1sccc1NC(=O)CSc1nc2ccccc2n2c(C)nnc12,-2.05
3,COC(=O)c1ccc(NC(=O)Cn2nc3ccc(SCc4ccc(Cl)cc4)nn3c2=O)cc1,-5.53
4,O=c1c2nnc(SCc3ccc(Cl)cc3)n2ccn1-c1ccc(F)cc1,-5.79
5,Cc1ccc(-c2cc3c4nn(CC(=O)Nc5ccc(C)c(Cl)c5)c(=O)n4ccn3n2)cc1C,-8.69
6,COc1ccc(NC(=O)Cn2nc3c(Sc4cccc(F)c4)nccn3c2=O)cc1Cl,-9.78
7,COc1cc(NC(=O)Cn2nc3ccc(SC4CCCCC4)nn3c2=O)cc(OC)c1,-40.43
8,COc1ccc(NC(=O)Cn2nc3c(N4CCCC4)nccn3c2=O)cc1,-6.3
9,CCCc1nnc2c(=O)n(CC(=O)Nc3ccc4c(c3)OCCO4)c3ccccc3n12,-31.27
10,COc1ccccc1-n1ccn2c(SCC(=O)N3CCN(c4ccccc4F)CC3)nnc2c1=O,-10.82
11,Cc1nnc2ccc(S(=O)(=O)N(Cc3ccccc3F)c3cccc(Cl)c3)cn12,-11.57
12,O=C(Cn1nc2c(=O)n(-c3ccc(Br)cc3)ccn2c1=O)Nc1cc(F)ccc1F,-5.83
13,CC(C)c1ccc(Cn2c(=O)c3sccc3n3c(SCc4cccc(C(F)(F)F)c4)nnc23)cc1,-12.8
14,COc1cc(OC)c(NC(=O)Cn2nc3c(SC4CCCCC4)nccn3c2=O)cc1Cl,-20.84
15,CC(=O)c1cccc(NC(=O)CSc2nnc3ccc(C(=O)Nc4cccc(F)c4)cn23)c1,-6.79
16,CCCCOc1ccc(-c2cc3c4nnc(SCC(=O)Nc5cccc(C(C)=O)c5)n4ccn3n2)cc1,-6.36
17,Cc1cc(C)cc(Nc2nc(C)cc3nn(CC(=O)Nc4cccc(Cl)c4)c(=O)n23)c1,-8.23
18,CCOC(=O)c1cccc(NC(=O)CSc2nnc3ccc(C(=O)Nc4cccc(F)c4)cn23)c1,-5.2
19,CC(C)CCn1c(=O)c2ccc(C(=O)NC3CCCC3)cc2n2c(=S)[nH]nc12,-11.12
